# Test results from PubChem BioAssay AID1822 (The Scripps Research Institute Molecular Screening Center, 2009).
# Hit rate of the full screen: of about 290,000 compounds, about 3,500 (1.2%) were called active. Many of the other results were omitted from the sample, so actives are more common in it than they were. A number with no mark means an inactive call.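 Rule for the calls: active = inhibition above the campaign mean inhibition over all tested compounds plus 3 SD (cut at about 28% in these data); inactive = the rest.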
# System: M18 aspartyl aminopeptidase (Plasmodium falciparum 3D7)
# Test: inhibition of P. falciparum M18 aminopeptidase – biochemical, QFRET, recombinant enzyme, primary screen (AID 1822);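 note: 0% = plate median of test compound wells and 100% = 2 mM ZnCl2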
# Conditions: recombinant PfM18AAP, H-Glu-NHMec fluorogenic cleavage; at 7.35 µM; hits give high values
row,Compound,inhibition
1,Cc1nccn1CC(=O)N/N=C/c1ccc(O)c(O)c1,59.7% (active)
2,O=C(CC(n1cncn1)C(Cl)(Cl)Cl)c1ccc([N+](=O)[O-])cc1 (stereo not drawn),55.3% (active)
3,Fc1cc(F)c2nc(Nc3nc4c(F)cccc4s3)sc2c1,-6.75%
4,Cc1ccc(C(=O)N/C(=C\c2ccco2)C(=O)N2CCSCC2)cc1C,-11%
5,COc1ccc(OC)c(Nc2nc(-c3ccc(O)c(O)c3)cs2)c1,56.5% (active)
6,COc1ccccc1N1CCN(C(=O)CSc2ncnc3c2cnn3-c2ccc(C)c(C)c2)CC1,-5.63%
7,N=c1c2c3c(sc2ncn1N)CCCC3,2.91%
8,COc1ccc(N2CCN(c3ccc([N+](=O)[O-])cc3Cl)CC2)cc1,-8.52%
9,Cc1cc(N2CCN(c3ccccc3)CC2)nc(N2CCOCC2)n1,-12.7%
10,COc1ccccc1OCC(=O)Nc1c2c(nn1-c1ccc(F)cc1)CS(=O)(=O)C2,-3.07%
11,N#Cc1ccsc1NC(=O)CN1CCN(S(=O)(=O)c2cc(Cl)ccc2Cl)CC1,-4.98%
12,COC(=O)c1ccc(CN2C(=O)NC(c3ccccc3)(c3ccccc3)C2=O)o1,0.97%
13,CC(C)OC(=O)c1c(NC(=O)c2ccco2)sc2c1CCCC2,-7.19%
14,O=C(CSc1nccc(=O)[nH]1)Nc1ccc(N2CCOCC2)c(Cl)c1,2.24%
15,COc1cc(SC)ccc1C(=O)N(Cc1ccccc1)c1ccccc1,0.45%
16,O=C(NCCCn1ccnc1)c1cc(-c2ccccc2)on1,-9.41%
17,Cc1ccc(S(=O)(=O)NNC(=O)/C=C/c2cccc(F)c2)cc1,12.8%
18,CCC(CC)c1nnc(NC(=O)/C=C/c2ccco2)s1,2.71%
19,CCS(=O)(=O)C1=NSC2=NC(=O)/C(=C\c3ccc(OS(=O)(=O)c4ccccc4)cc3)C(=N)N21,5.46%
20,Cn1sc(=O)c2cc(S(=O)(=O)NC3CC3)ccc21,43% (active)
21,O=C(CSc1ncn[nH]1)NCc1ccc2c(c1)OCO2,5.91%
22,Cc1cccc(C(=O)Nc2ccc(C(=O)N/N=C/c3cccc(C)n3)cc2)c1,-3.2%
23,CCc1cccc(C)c1NC(=O)CSc1nnc(-c2ccco2)n1N,3.63%
24,O=C(NCCN1CCOC1=O)C1CCC(=O)N(CCc2ccc(Cl)cc2)C1 (stereo not drawn),-13.3%
25,CC1=C(C)C(=O)OC(C(C)C2CCC3C4CC=C5CC(OC6OC(COC7OC(CO)C(O)C(O)C7O)C(O)C(O)C6O)CC(O)C5(C)C4CCC23C)C1 (stereo not drawn),3.15%

row,Compound,inhibition
1,Cc1ccsc1/C=N/Nc1ccc(Cl)nn1,38.9% (active)
2,Cc1[nH]c(C)c(S(=O)(=O)N2CCN(c3cccc(C(F)(F)F)c3)CC2)c1C(=O)N1CCCCC1,3.83%
3,O=C(Nc1ccccc1)c1ccco1,2.58%
4,C/C(CC1CC(C)(C)OC1=O)=N/Nc1nc(-c2ccccc2)cs1 (stereo not drawn),6.59%
5,Cc1cc(C)c2nc(N(CCN(C)C)C(=O)/C=C/c3cccs3)sc2c1,0.71%
6,COc1ccc(CC(=O)Nc2nc(-c3ccc(F)c(F)c3)cs2)cc1OC,0.44%
7,Cc1nc2nc[nH]n2c(=O)c1C/C=C/c1ccccc1,41.7% (active)
8,CCN(CC)c1ccc2cc(C(N)=O)/c(=N\NC(=O)c3ccncc3)oc2c1,17.2%
9,Oc1ccc(/C=N/Nc2ccc(C(F)(F)F)cn2)cc1O,34.4% (active)
10,O=[N+]([O-])c1ccc(N2CCSCC2)cc1O,7.26%
11,COC(=O)c1ccc(OC(=O)c2cnccn2)cc1,5.19%
12,O=C(CSC1=NCCS1)Nc1nc(-c2ccccc2)cs1,4.17%
13,Nc1ccccc1SC(C[N+](=O)[O-])c1ccccc1 (stereo not drawn),14.1%
14,Oc1c(Br)cccc1/C=N/Nc1c(F)c(F)c(F)c(F)c1F,-1.11%
15,Fc1ccccc1COc1cccc2cccnc12,-17.2%
16,Cc1cc(=O)oc2c(C)c(OC(C)C(=O)NC3CCN(Cc4ccccc4)CC3)ccc12 (stereo not drawn),-1.22%
17,N#Cc1ccccc1-n1c(N)c(C(=O)N2CCCC2)sc1=S,29.2% (active)
18,CCOc1ccccc1NC(=O)CCc1nnc2ccc(NCc3ccco3)nn12,21.1%
19,Nc1ccc2nc3c(=O)[nH]c(=S)[nH]c3nc2c1,28.9% (active)
20,O=C(Nc1ccccc1)Nc1nc2ccccc2s1,-14.5%
21,CC(=O)N(C)c1ccc(NC(=O)C(F)(F)F)cc1,-1.27%
22,CCSc1nc2sc3c(c2c(=O)[nH]1)CC(C)(C)OC3,-5.01%
23,Oc1c(C(c2cccs2)N2CCN(c3ccc(F)cc3)CC2)sc2ncnn12 (stereo not drawn),16.4%
24,O=C(Nc1ccccc1)Nc1ccc(C(F)(F)F)cn1,-2.42%
25,CCOC(=O)C1CCN(c2c(Nc3cc(C)cc(C)c3)c(=O)c2=O)CC1,-6.21%

row,Compound,inhibition
1,CC(C)C1N=C2c3ccccc3N=C(SCC(=O)c3ccc(O)c(O)c3)N2C1=O (stereo not drawn),55.1% (active)
2,O=C(CSc1n[nH]c(-c2cccnc2)n1)Nc1ccnc2ccccc12,-2.9%
3,ONC(=Nc1ccccc1)c1ccccc1Cl,40.1% (active)
4,COCCn1c(SCc2nnc(-c3ccc(OC)c(OC)c3)o2)nc2sc3c(c2c1=O)CCC3,-13.2%
5,Cc1ccc(NC(=O)Nc2cccc(C(F)(F)F)c2)nc1,-4.58%
6,CCC(C)C(=O)Nc1ccccc1N1CCN(c2ccc(F)cc2)CC1 (stereo not drawn),4%
7,O=C1C(=O)N(CCCO)C(c2ccccc2)/C1=C(\O)c1ccc(Br)cc1 (stereo not drawn),-0.04%
8,NC(=O)c1c(NC(=O)c2ccccc2)sc2c1CCCC2,1.26%
9,O=c1nc(N/N=C/c2ccco2)cn[nH]1,52.8% (active)
10,COc1ccc([N+](=O)[O-])cc1-c1nc2ccccc2nc1-c1ccccc1,0.66%
11,O=C(Nc1ccnn1C1CCN(Cc2cccc(OCCO)c2)CC1)C1CCCC1,-3.2%
12,COCCCNC(=O)C1CC(=O)N(CCc2ccc(F)cc2)C1 (stereo not drawn),2.65%
13,O=C(CCCN1C(=O)/C(=C/c2cccs2)SC1=S)Nc1ccc(O)cc1,1.87%
14,CC(C)(C)C(=O)OCc1nc(-c2ccc(O)c(O)c2)cs1,58.2% (active)
15,Cc1ccc(C)c(NC(=O)CCC(=O)N/N=C2/CC(=O)CC(C)(C)C2)c1,-1.68%
16,O=C(COC(=O)c1ccc(N2CCCC2=O)cc1)c1ccc(OC(F)F)cc1,0.74%
17,O=C(CSC(=S)N1CCOCC1)c1ccccc1,4.44%
18,S=C(c1ccc(-c2ccccc2)o1)N1CCCCC1,30.8% (active)
19,CC(=O)NS(=O)(=O)c1ccc2c(c1)Cc1cc(S(=O)(=O)NC(C)=O)ccc1-2,10.3%
20,CCN(CC)c1ccc(C(=O)NNC(=O)CCc2nc3ccccc3c(=O)[nH]2)cc1,-7.26%
21,CCOc1ccccc1N1C(=O)CC(Sc2nccc(C)n2)C1=O (stereo not drawn),-4.13%
22,O=C(Nc1ccccc1Cl)Nn1cnnc1,77.6% (active)
23,O=S1(=O)CCOC[C@H](CC2CCCCC2)N1Cc1ccc(F)cc1,-13.1%
24,COc1ccc(CCN(C)C(=O)C23CC4CC(CC(Cl)(C4)C2)C3)cc1OC,-8.52%
25,CCOC(=O)c1cccc(NS(=O)(=O)c2c(C(=O)N3CCCCCC3)c(C)n(C)c2C)c1,0.1%

row,Compound,inhibition
1,Cc1cc(NC(=O)CCC(=O)N(CC(=O)NC2CCCC2)c2ccc(F)cc2)no1,1.92%
2,CCOc1ccc(S(=O)(=O)N2CCN=C2Cc2ccccc2)cc1C,-0.06%
3,Cc1[nH]c(C)c(S(=O)(=O)N2CCC(C)CC2)c1C(=O)N1CCCC1,-4.62%
4,COc1cc(NC(=S)N2CCCC(C)C2)c(OC)cc1Cl (stereo not drawn),33.9% (active)
5,CCn1cc(CCC(=O)NCc2ccc(F)cc2)c2ccccc21,-10.5%
6,O=C(CSc1nc(-c2ccccc2)cs1)Nc1cccc([N+](=O)[O-])c1,1.5%
7,O=C(Nn1cnnc1)c1ccc([N+](=O)[O-])cc1,30.2% (active)
8,COc1ccc2c(CC(=O)N3CCc4cc(OC)c(OC)cc4C3)coc2c1,3.64%
9,Cc1ccc(N2C(=O)C3C4C=CC(CC4)C3C2=O)cc1Br (stereo not drawn),-1.4%
10,Cc1ccc(-n2c(C)cc(/C=C(\C#N)C(=O)NCC3CCCO3)c2C)cc1 (stereo not drawn),-10.2%
11,COc1cc(C)c(C)cc1S(=O)(=O)N1CCCc2ccccc21,-5.85%
12,COc1ccc(N2CCN(C(=O)CN3C(=O)COc4ccccc43)CC2)cc1,-6.46%
13,O=[N+]([O-])c1ccc(N2CCN(c3ccc(O)cc3)CC2)c(Cl)c1,36% (active)
14,COc1c(O)ccc2c1CN1CCc3cc4c(cc3C1C2)OCO4 (stereo not drawn),42.2% (active)
15,CCN(C(=O)CSc1ncn[nH]1)c1cccc2ccccc12,19%
16,O=C(N/N=C/c1ccco1)c1ccc(C(=O)N/N=C/c2ccco2)o1,6.04%
17,c1ccc2sc(NN=C3CCCC3)nc2c1,43.7% (active)
18,CN(C(=O)CSc1nnc(-c2n[nH]c3ccccc23)o1)c1ccccc1,-5.28%
19,COc1ccc(CNc2nc3c(c(=O)[nH]c(=O)n3C)n2Cc2ccccc2)cc1,7.49%
20,COc1ccc(CNC(=O)C2CCN(C(=O)c3ccco3)CC2)cc1,2.47%
21,FC(F)(F)C1CCCN(c2nsc3ccccc23)C1 (stereo not drawn),76.9% (active)
22,CCOc1ccc(C(=O)CCN2CCOCC2)cc1,-12.6%
23,Cc1cc(NS(=O)(=O)c2ccc(NC(=O)C(C)Oc3cccc(C)c3C)cc2)nc(C)n1 (stereo not drawn),1.85%
